Measured values from PubChem BioAssay AID651813 (National Center for Advancing Translational Sciences (NCATS), 2012).
In all, about 2,100 compounds went through this assay and about 1,100 (52%) were called active. Not shown: some 27% with an inconclusive outcome. The set was probably picked from earlier hits. The list shows a part of the results. Values without a mark were called inactive. Calls follow the shape of the dose curve; as a rule, active = well fitted inhibition curve with a large enough effect; inconclusive = small, poorly fitted or top-dose-only effect; inactive = no such curve, though single readings can be large or run the other way.
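Also: hits raise yellow fluorescence by blocking Vif-driven A3G-eYFP degradation; nearly all actives have a fitted effect of over 70% in size.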
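For max response in this document: max response given as percent of control signal.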
Potency is read from the fitted curve at half-maximal effect.

These compounds were tested against DNA dC->dU-editing enzyme APOBEC-3G (Homo sapiens) (UniProt Q9HC16) (assay: qHTS for inhibitors of Vif-A3G interactions: Cherry picks counterscreen). Conditions: HeLa A3G-eYFP + Vif (tagged APOBEC3G with the HIV-1 protein that degrades it), eYFP fluorescence, 24 h.
Chain of DNA dC->dU-editing enzyme APOBEC-3G (Homo sapiens) (Q9HC16 whole entry, looked up): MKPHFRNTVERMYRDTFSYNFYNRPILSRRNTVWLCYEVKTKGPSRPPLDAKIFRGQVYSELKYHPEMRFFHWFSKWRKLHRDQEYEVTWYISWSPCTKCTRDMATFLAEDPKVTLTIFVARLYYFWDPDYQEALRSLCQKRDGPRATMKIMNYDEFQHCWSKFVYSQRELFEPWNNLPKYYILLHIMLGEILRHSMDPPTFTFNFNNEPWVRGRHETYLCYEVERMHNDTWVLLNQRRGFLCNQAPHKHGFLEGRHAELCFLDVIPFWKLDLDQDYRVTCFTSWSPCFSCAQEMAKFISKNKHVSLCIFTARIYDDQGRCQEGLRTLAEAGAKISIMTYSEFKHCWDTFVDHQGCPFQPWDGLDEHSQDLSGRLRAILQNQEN
In short: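 HeLa cells stably expressing A3G-eYFP and Vif were treated for 24 h at 37 deg C with compounds at several concentrations; yellow fluorescence (Ex 488 nm, Em 500-530 nm) read by Acumen Explorer, MG132 as positive control.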
In the case of `Cc1ccc(C2C(C(=O)c3cccs3)=C(O)C(=O)N2c2nnc(C)s2)cc1` (stereo not given), the Potency is reported as 19.8 µM (active).
`COC(=O)COc1cccc2c(=O)n(CC(=O)NCc3ccccc3)ccc12` was tested, and the Potency was 6.27 µM (active).
`CC1CCN(C(=O)C(C)Sc2nc(-c3ccccc3)cc(C(F)(F)F)n2)CC1` (stereo not given) was tested, and the max response was 2.38%.
`CCC1CCCCN1CCCNC(=O)c1ccc2c(c1)N(Cc1ccccc1F)C(=O)c1ccccc1S2(=O)=O` (stereo not given) was tested, and the Potency was 4.61 µM (active).
With `Nc1c(C(=O)Nc2ccc(F)cc2)sc2nc(-c3cccs3)cc(C(F)(F)F)c12` the Potency was 0.82 µM (active).
For `COc1ccc(S(=O)(=O)NCc2ccccn2)cc1NC(=O)c1ccccc1`, the Potency was 15.8 µM (active).
In the case of `O=c1oc2c3c4c(cc2c(C(F)(F)F)c1CCN1CCOCC1)CCCN4CCC3`, the Potency is reported as 2.31 µM (active).
For `Cc1noc(C)c1COc1cccc(C(=O)OC(C)C(=O)Nc2ccc3c(c2)OCO3)c1` (stereo not given), the Potency was 3.53 µM (active).
Compound `C=CCNC(=S)N/N=C/c1ccc(C)cc1C` has a max response of -13.8%.
`O=C(Nc1ccc2c(c1)OCCO2)C(=O)c1c[nH]c2ccccc12` was tested, and the Potency was 6.27 µM (active).
In the case of `O=C(N=c1ccn(-c2nc3ccccc3nc2NS(=O)(=O)c2ccccc2)cc1)c1cccs1`, the max response is reported as 0.295%.
For `CCOC(=O)c1c(NC(=O)CSc2nc3ccc(OC)cc3[nH]2)sc2c1CC(C)(C)NC2(C)C`, the max response was -23%.
`COc1ccc(CCNC(=O)CC2(CC3=NS(=O)(=O)c4ccccc4N3)CCCC2)cc1OC` was tested, and the max response was -1.6%.
In the case of `CCSc1ncc(Cl)c(C(=O)N2CCN(c3ccccc3OC)CC2)n1`, the Potency is reported as 4.61 µM (active).
With `CC(=O)N/N=C/c1cc(C(C)C)cc(/C=N/NC(C)=O)c1O` the Potency was 18.4 µM (active).
With `CCSC1=N/C(=C\C=C2/Oc3ccccc3N2CC)C(=O)S1` the Potency was 8.2 µM (active).
For `CCN(CC)c1ccc(/C=C2\SC(N)=NC2=O)cc1`, the Potency was 7.9 µM (active).
Compound `COc1ccc(NC(=S)Nc2ncccc2C)c(OC)c1` has a max response of -0.005%.
With `Cc1ccc(/C=C2/NC(=O)N(Cc3ccccc3F)C2=O)s1` the Potency was 8.2 µM (active).
With `COc1ccc(NC(=O)C2(C)Cc3c(-c4ccc5c(c4)OCO5)ccnc3O2)cn1` (stereo not given) the Potency was 7.04 µM (active).
`O=C(NCc1ccco1)C1Cc2c(-c3cccc(F)c3)ccnc2O1` (stereo not given) was tested, and the Potency was 5.59 µM (active).
Compound `NNC(=S)Nc1c(F)cc(F)cc1Br` has a max response of -0.636%.
Work on `CN(C)CCCN(C(=O)/C=C/c1cccs1)c1nc2ccc(F)cc2s1` yielded a max response of -22.2%.
In the case of `CO/N=C\CC(=O)Nc1ccc(Oc2ccccc2)cc1`, the Potency is reported as 1.98 µM (active).
With `Cc1cc(C)c(NC(=O)Cn2c(=O)n(Cc3ccc(C(=O)NCc4ccco4)cc3)c(=O)c3sccc32)c(C)c1` the Potency was 18.4 µM (active).
With `O=[N+]([O-])c1ccc(N2CCN(Cc3ccccc3)CC2)c2c1no[n+]2[O-]` the Potency was 12.5 µM (active).
With `CCCN1C(=O)/C(=C\C=C2\N(CC)c3ccccc3C2(C)C)SC1=S` the Potency was 2.06 µM (active).
Work on `CNC(=S)N/N=C/c1ccc(N2CCOCC2)s1` yielded a max response of 10.6%.
`C/C(=N/Nc1ccc([N+](=O)[O-])cc1)c1c[nH]c2ccccc12` was tested, and the Potency was 18.4 µM (active).
In the case of `COc1ccc(CN(C(C)=O)c2cccc(C)c2C)cc1`, the Potency is reported as 17.7 µM (active).
`Cc1cc(C)nc(-n2nc(C)cc2NC(=O)c2ccc(F)cc2F)n1` was tested, and the max response was -9.45%.
For `COc1ccc(NC(=O)C2(C)Cc3c(-c4cccc(C(N)=O)c4)ccnc3O2)cc1` (stereo not given), the Potency was 4.44 µM (active).
`C=C(C)CNC(=S)N/N=C1\CCCCc2ccccc21` gave a max response of -14.6%.
`CCN(CC)c1ccc(/C=C/c2ccccn2)cc1` was tested, and the Potency was 16.4 µM (active).
Work on `COCCCNC(=S)N/N=C/c1ccc(OC)cc1` yielded a max response of -8.47%.
For `CC(=O)c1cccc(-c2ccnc3c2CC(C(=O)NCc2ccco2)O3)c1` (stereo not given), the Potency was 1.58 µM (active).
For `O=[N+]([O-])c1ccc(Oc2cccc3cccnc23)c([N+](=O)[O-])c1`, the Potency was 12.5 µM (active).
In the case of `CC(C)(C)OC(=O)NC(Cc1ccccc1)C(=O)N1CCC(C(=O)NCC(=O)Nc2ccc(F)cc2)CC1` (stereo not given), the Potency is reported as 23.1 µM (active).
With `CCN(CC(=O)NCc1ccc(F)cc1)C(=O)/C=C/c1ccc(OC)c(S(=O)(=O)NC(C)C)c1` the Potency was 3.53 µM (active).
`Cc1ccc(NC(=O)CSc2n[nH]c(-c3ccccn3)n2)cc1` showed a max response of -4.16%.
With `Cc1cc(/C=C/c2ccnc3ccccc23)ccc1N(C)C` the Potency was 14.6 µM (active).
`Cn1c(=O)c(N)c2c3c(c(Br)ccc31)C(=O)c1ccccc1-2` showed a max response of 44.6%.
With `COc1ccc2[nH]cc(/C=C/c3cc[n+](C)cc3)c2c1` the Potency was 9.2 µM (active).
`O=C(NC1C/C(=N/O)c2cc3c(cc21)OCO3)C(F)(F)F` (stereo not given) showed a max response of -1.11%.
`N#C/C(=C\c1ccc(-c2ccc(F)cc2F)o1)c1nc2ccccc2[nH]1` was tested, and the Potency was 8.2 µM (active).
With `CCOC(=O)Nc1ccc2c3c(cccc13)-c1ccccc1-2` the Potency was 2.31 µM (active).
With `C(=Cc1c[nH]c2ccccc12)c1nccc2ccccc12` the Potency was 20.6 µM (active).
With `O=[N+]([O-])c1ccc(C2=NN(c3ccccc3)C(c3ccco3)C2)cc1` (stereo not given) the Potency was 0.498 µM (active).
`COc1ccccc1-c1cc(NC=O)c2ncc(-c3ccc(S(C)(=O)=O)cc3)n2c1` was tested, and the Potency was 17.7 µM (active).
For `CCN(CC)c1ccc(/C=C/c2cccc[n+]2C)c(OC)c1`, the Potency was 7.04 µM (active).
In the case of `O=[N+]([O-])c1ccccc1S(=O)(=O)Nc1ccc(-c2ccc(N3CCOCC3)nn2)cc1`, the max response is reported as 0.357%.
For `CCc1sc(-c2cc3ccc(O)cc3oc2=O)nc1-c1ccc(C)cc1`, the Potency was 2.59 µM (active).
For `Cc1cccc(N2CCN(C(=O)c3ccncc3)CC2)c1C`, the Potency was 12.5 µM (active).
In the case of `CCOC(=O)C1C(=O)C=C(/C=C/c2ccc(N(C)C)cc2)CC1c1ccccc1` (stereo not given), the Potency is reported as 4.61 µM (active).
Work on `CC(C)c1ccc(C(=O)NCCCNC(=O)c2cnccn2)cc1` yielded a max response of 10.5%.
`Nc1c(C(=O)Nc2nc3ccccc3s2)sc2nc(-c3cccs3)ccc12` was tested, and the Potency was 6.51 µM (active).
For `COc1ccc(/C=N/NC(=O)c2ccccc2Cl)cc1CSc1nc2ccccc2s1`, the Potency was 3.14 µM (active).
`CCOc1cc(Br)cc(/C=C2\SC(=Nc3ccccc3)NC2=O)c1O` gave a max response of -7.55%.
In the case of `Cc1cc(C(F)(F)F)c(C#N)c(SCC(=O)Nc2nc3ccccc3s2)n1`, the Potency is reported as 18.4 µM (active).
In the case of `COc1cc(C(=O)NCC(=O)N2CCN(S(=O)(=O)c3cc(C)ccc3C)CC2)cc(OC)c1OC`, the Potency is reported as 9.94 µM (active).
In the case of `O=S(=O)(Nc1nc2ccccc2nc1Nc1cccc(S(=O)(=O)N2CCCCC2)c1)c1ccccc1`, the Potency is reported as 20.6 µM (active).
With `COc1cc2c(cc1OC)C(C)N(C(=O)c1cc(C)on1)CC2` (stereo not given) the Potency was 0.704 µM (active).
`CCc1cccc2c(C(O)c3c[nH]c4ccccc34)c[nH]c12` (stereo not given) was tested, and the Potency was 20.6 µM (active).
For `CCOCCCNC(=O)/C(C#N)=C/c1ccc([N+](=O)[O-])o1`, the Potency was 23.1 µM (active).
With `Nc1ccccc1/C=C/c1ccnc2ccccc12` the Potency was 16.4 µM (active).
With `CNCC(O)Cn1c2c(c3ccccc31)CCCC2` (stereo not given) the max response was 20.6%.
For `C[C@H]1CN([C@@H](C)CO)C(=O)Cc2cc(NC(=O)CCC(F)(F)F)ccc2O[C@H]1CN(C)S(=O)(=O)c1ccc(F)cc1`, the Potency was 7.9 µM (active).
In the case of `Cc1ccccc1/C=C\c1nc2ccccc2c(=O)[nH]1`, the Potency is reported as 11.2 µM (active).
In the case of `COc1cc(/C=C2\SC(=S)N(NC(=O)c3ccccc3OC)C2=O)ccc1O`, the max response is reported as -17.8%.
With `COc1cc(/C=C(\C#N)c2nc3ccccc3[nH]2)ccc1O` the Potency was 2.31 µM (active).
`COc1ccc(-c2nc3cnccn3c2NC2CCCCC2)cc1-c1cccc(Cl)c1` gave a max response of -10.6%.
In the case of `CCOC(=O)N1CCN(C(=O)c2cc(-c3ccc(OCC)cc3)nc3ccccc23)CC1`, the Potency is reported as 7.04 µM (active).
In the case of `COc1ccc(Cl)cc1NC(=O)CN(C)CC(=O)Nc1ccccc1N1CCOCC1`, the Potency is reported as 1.58 µM (active).
`CCN(CC)c1ccc(/C=C/c2ccnc3ccccc23)cc1` was tested, and the Potency was 14.6 µM (active).
For `CCCOc1ccc(N)cc1N`, the max response was -27.6%.
For `CCCCCCCNc1ccc(/C=C/c2ccnc3ccccc23)cc1`, the Potency was 11.6 µM (active).
With `CCCCNc1c(-c2ccc(SC3CCCCC3)cc2)nc2cnccn12` the Potency was 2.23 µM (active).
`COc1cc(C(=O)c2ccc3c(c2)OCO3)cc(OC)c1OC` was tested, and the Potency was 5.59 µM (active).
With `CN[C@H]1CCc2cc(OC)c(OC)c(OC)c2-c2ccc(N(C)CC(OC)OC)c(=O)cc21` the Potency was 6.27 µM (active).
With `FC(F)(F)c1ccccc1NC(=S)NN=C1CCCCCC1` the max response was 19.2%.
In the case of `COc1ccc(COc2cc(-c3cccc(OC)c3)nc3ccc(NC(=O)c4ccc(OC)cc4)cc23)cc1`, the Potency is reported as 3.53 µM (active).
In the case of `C=C(C(=O)c1ccccc1)C(C(=C)C(=O)c1ccccc1)c1ccc(OC)cc1`, the Potency is reported as 9.94 µM (active).
`O=[N+]([O-])c1ccccc1C1Nc2cccc3cccc(c23)N1` showed a max response of 7.07%.
In the case of `CCN1CCc2nc3sc(C(=O)c4ccccc4)c(N)c3cc2C1`, the Potency is reported as 18.4 µM (active).
With `Cc1cccc(C)c1OCC(=O)N/N=C/c1ccc2c(c1)OCO2` the Potency was 6.27 µM (active).
`O=C1NC(c2ccc(Br)cc2)Nc2ccccc21` (stereo not given) was tested, and the Potency was 17.7 µM (active).
With `N#Cc1c(-c2ccc(F)cc2)c(-c2ccc(F)cc2)nn(CCO)c1=O` the Potency was 7.04 µM (active).
In the case of `CCN(CC)c1ccc(/C=N/NC(=O)c2ccco2)c(O)c1`, the Potency is reported as 7.9 µM (active).
In the case of `CN(NC(=O)c1ccccc1)c1nc2ccccc2nc1C(F)(F)F`, the Potency is reported as 3.53 µM (active).
For `Cc1cc(=O)oc2cc(OCC(=O)N3c4ccccc4CC3C)ccc12` (stereo not given), the Potency was 4.44 µM (active).
In the case of `COc1ccc(NC(=O)C(NC(=O)/C=C\c2ccc3c(c2)OCO3)c2ccccc2)cc1` (stereo not given), the max response is reported as -17%.
With `Cc1cc(C)cc(NC(=O)/C=C/c2ccc([N+](=O)[O-])s2)c1` the Potency was 13 µM (active).
`Cc1ccc(O)c(Nc2c3ccccc3nc3ccccc23)c1` gave a max response of 10.9%.
For `COc1cc(C(=O)NCCOc2cc(C)cc(C)c2)cc(OC)c1OC`, the Potency was 3.14 µM (active).
`Fc1ccc2nc3[nH]c4ccccc4c3nc2c1` was tested, and the Potency was 0.396 µM (active).
